We go through ten compounds from PubChem BioAssay.

Each structure is given as a SMILES string.

This assay in a line: probe aNOTCH2 binding on compound microarray – biochemical, small-molecule microarray, 635/667 nm fluorescence, primary screen (AID 1121).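 Also: score merges feature fluorescence read at 667 nm with its signal to noise.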 Particulars: higher = more signal.
On to `CCCC=C(CCC)[C@@H](NS(=O)(=O)c1ccc(-c2ccccc2)cc1)c1ccc(C(=O)OC)cc1`, for which the composite z-score was -0.0651.

`COc1ccc([Si](C)(C)[C@@H]2[C@@H](CC(=O)N(CCO)Cc3ccccc3)O[C@]3(C(=O)N(Cc4cccc(N5CCC5=O)c4)c4ccccc43)[C@H]2C)cc1` returned a composite z-score of -0.0916.

With `CCC1=C2CN(Cc3ccccc3Br)[C@@H]([C@@H](O)Cc3ccccc3)C2C=CCC1` (stereo not given in full), the composite z-score is -0.123.

On to `CO[C@H]1COC(=O)[C@H](C)COC(=O)[C@H](Cc2ccccc2)NC(=O)CC=C[C@H]1C`, for which the composite z-score is 0.087.

For the compound `Cc1ccc(S[C@]2(C(=O)NC3CC3)CC(=O)N(Cc3cc(C(F)(F)F)cc(C(F)(F)F)c3)[C@@H]2c2ccc(CO)cc2)cc1`, the composite z-score was -0.169.

As to `CCCC[C@@H]1C[C@H]1[C@@H](NC(=O)c1cccs1)c1ccc(Cl)cc1`, the composite z-score is -0.0956.

Compound `COC(=O)C(CC#Cc1ccc2c(c1)[C@]1(C(=O)N2)[C@H](C(=O)N2CCCCCCC2)[C@H]2C(=O)O[C@H](c3ccccc3)[C@H](c3ccccc3)N2[C@@H]1c1ccc(O)cc1)C(=O)OC` had a composite z-score of -0.0829.

For the compound `CC(C)N1CC=CC23O[C@@H]4/C=C\CCCOC(=O)C4[C@H]2C(=O)N(CCO)[C@@H]3C1=O` (stereo not given in full), the composite z-score is -0.0874.

On to `O=C1O[C@H](c2ccccc2)[C@H](c2ccccc2)N2[C@H]1[C@@H](C(=O)NC[C@H](O)c1ccccc1)[C@]1(C(=O)Nc3ccc(C#CC4=CCCCC4)cc31)[C@H]2c1ccc(OCCO)cc1`, for which the composite z-score is -0.0741.

For `Cc1ccc(S[C@]2(C(=O)NC(C)C)CC(=O)N(C3Cc4ccccc4C3)[C@@H]2c2ccc(CO)cc2)cc1`, the composite z-score is -0.205.
